# According to publication PMC5540273 (PLoS ONE, 2017):
# System: RPS6KA4(Kin.Dom.1-N-terminal)
# Conditions: concentration: 1 μM, replicates: in singlicate; n = 1
# 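Also: KINOMEscan kinase panel screen.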
row,Compound,%Inh
1,Cc1cccc(Nc2nc(N[C@H]3CCNC3)ncc2C(N)=O)c1.Cl [GSK2197149],0%
2,O=C(Nc1ccccc1F)NC1CCN(c2ccnc(Nc3ccc(F)cc3)n2)CC1 [GSK1379800],9%
3,CN(C)S(=O)(=O)c1cc(-c2ccc3nccc(-c4cccc(S(N)(=O)=O)c4)c3c2)cnc1N [GSK1669921],15%
4,COc1ccc(CNC(=O)NC2CCN(c3ccnc(Nc4ccc(F)cc4)n3)CC2)cc1 [GSK1379788],0%
5,Cl.Cl.NCC(C(=O)Nc1cc(Br)c(-c2ccnc3[nH]ccc23)s1)c1ccccc1 (stereo not shown) [GSK1269851],18%
6,COC(=O)Nc1nc2ccc(Oc3ccc(NC(=O)Nc4cc(C(F)(F)F)ccc4F)cc3)cc2n1C.Cl [GW692089],6%
7,Nc1ncc(-c2cccnc2)c2scc(-c3ccc4c(c3)CCN4C(=O)Cc3ccccc3)c12 [GSK683281],24%
8,Cc1ccc(C(=O)Nc2ccc(Nc3ccnc4cc(-c5nccs5)ccc34)cc2O)cc1.Cl [GW494702],0%
9,Cn1cc(-c2[nH]c3cc(NC(=O)[C@H](N)C4CCCCC4)cc4c3c2C=NNC4=O)cn1,96.8%
10,CCc1ccc(-c2ccc3c(c2)-c2c(cnn2C)S(=O)(=O)N3C)cc1,5%
11,Nc1ncc(-c2ccc3nccc(-c4ccncc4)c3c2)cc1S(=O)(=O)N1CCOCC1 [GSK1627798],0%
12,O=C(Nc1n[nH]c2nc(-c3ccc(O)cc3)ccc12)C1CC1 [SB-710363],8%
13,O=C(O)C(F)(F)F.O=C(O)C(F)(F)F.O=c1[nH]ccc2nc(N[C@@H]3CCCNC3)nc(Nc3ccc(S(=O)(=O)N4CCOCC4)cc3)c12 [GSK2177277],98.7%
14,COc1cccc(NC(=O)NC2CCN(c3ccnc(Nc4cc(OC)c(OC)c(OC)c4)n3)C2)c1 (stereo not shown) [GSK1379763],0%
15,CCS(=O)(=O)c1ccc(OC)c(Nc2nccc(-c3c(-c4cccc(NC(=O)c5c(F)cccc5F)c4)nn4ncccc34)n2)c1 [GSK326180],16%
16,COC(=O)Nc1nc2cc(Oc3ccc(NC(=O)Nc4cc(C(F)(F)F)ccc4F)cn3)ccc2[nH]1.Cl.Cl [GW681170],9%

row,Compound,%Inh
1,COc1cc(Nc2nccc(N3CCC(NC(=O)Nc4cccc(C(C)=O)c4)C3)n2)cc(OC)c1OC (stereo not shown) [GSK1379753],7%
2,COc1cc(Nc2nccc(-c3c(-c4cccc(NC(=O)c5c(F)cccc5F)c4)nn4ccccc34)n2)cc(OC)c1OC [GSK323521],25%
3,Cl.Cl.NCC(NC(=O)c1cc(-c2ccccc2)c(-c2ccnc3[nH]ccc23)s1)c1ccccc1 (stereo not shown) [GSK1321561],24%
4,Cl.c1ccc(-c2ccc3c(Nc4ccc5[nH]ncc5c4)ccnc3c2)nc1 [GW440137],0%
5,CN1CCN(CCCNc2nccc(-c3c(-c4ccc(F)cc4)nn4cc(C(F)(F)F)ccc34)n2)CC1 [GW621581],10%
6,Cl.Cl.NCC(NCc1ccc(-c2ccnc3[nH]ccc23)s1)c1ccccc1 (stereo not shown) [GSK1321565],16%
7,COc1cc(Nc2ncc3c(C)nc(-c4cc5ccccc5[nH]4)n3n2)cc(OC)c1OC [GW869516],44%
8,Nc1ncnc2c1nc(-c1ccccc1)n2-c1ccccc1 [SKF-97293],9%
9,O=C(Nc1cccc(-c2nn3ccccc3c2-c2ccnc(Nc3cccc(C(F)(F)F)c3)n2)c1)c1c(F)cccc1F [GSK292658],10%
10,CCCCc1nn2ncccc2c1-c1ccnc(Nc2ccc(N3CCN(C)CC3)cc2)n1 [GW684941],8%
11,Fc1ccc(-c2ncn(C3CCNCC3)c2-c2ccnc(Oc3ccc(-c4ccccc4)cc3)n2)cc1 [SB-245391],12%
12,FC(F)(F)c1ccc(/C=C/c2cncnc2Nc2ccc3[nH]c(Cc4ccccc4)nc3c2)cc1 [GW709199],25%
13,CC(=O)N1CCN(c2ccc(Nc3nccc(-c4sc(C(C)C)nc4-c4cccc(NS(=O)(=O)c5cccc(Cl)c5)c4)n3)cn2)CC1 [GSK1660437],10%
14,CC(=O)Nc1nc2cnc(Nc3cc(NC(=O)c4cccc(C5(C#N)CC5)c4Cl)ccc3C)nc2s1,0%
15,NCCCC(NC(=O)c1cc(Br)c(-c2ccnc3[nH]ccc23)s1)c1ccccc1.O=C(O)C(F)(F)F.O=C(O)C(F)(F)F (stereo not shown) [GSK1287544],53%
